Results as given in PubChem BioAssay AID1159580 (chemical genetic matrix, 2015).
Several values for one entry are separate records, joined by “and”; a condition that tells them apart may be missing. Identical values can stand only once. Hit rate of the full screen: of about 5,500 compounds, about 2,000 (36%) were called active. Another 18% or so got no clear call; they are omitted. No stated cut-off is given here; in the data, active means normalized growth mostly below about 0.91 (no sharp cut-off); inconclusive means no clear call, values can overlap the other calls; inactive means mostly above about 0.92. This is one part of the list.

Experiment: chemical genetic growth profiling, strain panel (AID 1159580);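 further: tested at 20 µM; growth read once vehicle control cultures reached saturation at 30 °C; 1 = growth at the plate median or of vehicle wells; lower values mean less growth of the strain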
Settings: S. cerevisiae deletion strains, growth OD

Measured: normalized growth

N#C/C(=C\c1cccc(O)c1)C(=O)O
inactive: locus YAL013W, strain DEP1, active compounds read low 0.996 | locus YAL021C, strain ccr4, active compounds read low 0.978 | locus YAL026C, strain drs2, active compounds read low 0.985 | locus YAL030W, strain snc1, active compounds read low 0.977 | locus YBL061C, strain skt5, active compounds read low 0.976 | locus YBR009C, strain hhf1, active compounds read low 1.03 | locus YBR021W, strain FUR4, active compounds read low 1.02 | locus YBR023C, strain chs3, active compounds read low 0.979 | locus YBR171W, strain sec66, active compounds read low 0.995 | locus YBR229C, strain ROT2, active compounds read low 0.961 | locus YBR231C, strain swc5, active compounds read low 1.01 | locus YBR279W, strain paf1, active compounds read low 0.987 | locus YCL016C, strain dcc1, active compounds read low 0.966 | locus YCL029C, strain bik1, active compounds read low 0.997 | locus YCL061C, strain MRC1, active compounds read low 0.985 | locus YCL069W, strain vba3, active compounds read low 1 | locus YCR088W, strain abp1, active compounds read low 0.989 | locus YDL005C, strain med2, active compounds read low 0.999 | locus YDL035C, strain GPR1, active compounds read low 0.994 | locus YDL040C, strain nat1, active compounds read low 0.99 | locus YDL074C, strain BRE1, active compounds read low 0.981 | locus YDL101C, strain DUN1, active compounds read low 0.974 | locus YDL134C, strain PPH21, active compounds read low 0.992 | locus YDL185W, strain tfp1, active compounds read low 0.98 | locus YDL192W, strain arf1, active compounds read low 0.994 | locus YDR001C, strain nth1, active compounds read low 0.988 | locus YDR069C, strain doa4, active compounds read low 0.985 | locus YDR101C, strain arx1, active compounds read low 1.01 | locus YDR137W, strain rgp1, active compounds read low 0.977 | locus YDR150W, strain NUM1, active compounds read low 0.974 | locus YDR159W, strain sac3, active compounds read low 0.987 | locus YDR162C, strain NBP2, active compounds read low 0.921 | locus YDR195W, strain ref2 1 | locus YDR297W, strain sur2, active compounds read low 0.984 | locus YDR318W, strain mcm21, active compounds read low 1.03 | locus YDR334W, strain swr1, active compounds read low 0.981 | locus YDR335W, strain msn5, active compounds read low 0.982 | locus YDR388W, active compounds read low 0.999 | locus YDR392W, strain spt3, active compounds read low 0.933 | locus YDR502C, strain sam2, active compounds read low 0.997 | locus YEL003W, strain gim4, active compounds read low 0.997 | locus YEL037C, strain rad23, active compounds read low 0.997 | locus YEL061C, strain CIN8 (second series), active compounds read low 0.989 | locus YEL061C, strain CIN8, active compounds read low 0.985 | locus YER015W, strain faa2, active compounds read low 0.975 | locus YER016W, strain bim1, active compounds read low 0.949 | locus YER110C, active compounds read low 0.942 | locus YER111C, strain swi4, active compounds read low 0.971 | locus YER155C, strain BEM2 (second series), active compounds read low 1.04 | locus YER155C, strain BEM2, active compounds read low 0.986 | locus YER167W, strain BCK2, active compounds read low 1.05 | locus YFR010W, strain ubp6, active compounds read low 1.01 | locus YGL078C, strain dbp3, active compounds read low 0.976 | locus YGL086W, strain mad1, active compounds read low 1.03 | locus YGL167C, strain pmr1, active compounds read low 0.99 | locus YGL173C, strain kem1, active compounds read low 1.01 | locus YGL227W, strain vid30, active compounds read low 0.985 | locus YGL240W, strain doc1, active compounds read low 0.986 | locus YGL248W, strain PDE1, active compounds read low 0.984 | locus YGL253W, strain hxk2, active compounds read low 0.975 | locus YGR078C, strain PAC10, active compounds read low 0.996 | locus YGR135W, strain pre9, active compounds read low 0.993 | locus YGR229C, strain SMI1, active compounds read low 1.02 | locus YGR252W, strain gcn5, active compounds read low 1.07 | locus YHR013C, strain ard1, active compounds read low 0.962 | locus YHR027C, strain rpn1, active compounds read low 0.984 | locus YHR030C, strain SLT2, active compounds read low 0.999 and 0.994 | locus YHR079C, strain IRE1 (second series), active compounds read low 1 | locus YHR079C, strain IRE1, active compounds read low 0.969 | locus YHR094C, strain hxt1, active compounds read low 0.993 | locus YHR129C, strain ARP1, active compounds read low 1 | locus YHR142W, strain chs7, active compounds read low 0.971 | locus YHR200W, strain rpn10, active compounds read low 1 | locus YIL066C, strain RNR3, active compounds read low 0.989 | locus YIL073C, strain SPO22, active compounds read low 1.1 | locus YIL125W, strain kgd1, active compounds read low 0.989 | locus YIR030C, strain dcg1, active compounds read low 0.991 | locus YJL092W, strain hpr5, active compounds read low 0.987 | locus YJL095W, strain BCK1 (second series), active compounds read low 0.984 | locus YJL095W, strain BCK1, active compounds read low 1.01 and 0.978 | locus YJL115W, strain asf1, active compounds read low 0.97 | locus YJL129C, strain trk1, active compounds read low 0.925 | locus YJL134W, strain LCB3, active compounds read low 0.987 | locus YJL154C, strain vps35, active compounds read low 0.985 | locus YJL164C, strain tpk1, active compounds read low 0.987 | locus YJL166W, strain qcr8, active compounds read low 1 | locus YJL168C, strain set2, active compounds read low 0.995 | locus YJL187C, strain SWE1 (second series), active compounds read low 0.966 | locus YJL187C, strain SWE1, active compounds read low 0.997 | locus YJR043C, strain POL32, active compounds read low 1.04 | locus YJR066W, strain TOR1, active compounds read low 0.98
